# Publication PMC8384837, “Expanding the binding specificity for RNA recognition by a PUF domain”
# What was measured:
# Assay in all cases: yeast three-hybrid, YBZ-1, SC-Leu-His + 0.5 mM 3-AT, 4 days
# Conditions in all cases: tags: N-Gal4 AD-HA kept; label: inside an RPR1-promoter hybrid RNA with tandem MS2 sites; ssRNA
# PUM1 PUF domain R3-FFA = PUM1 PUF domain R3-FFA (Homo sapiens, UniProt Q14671 828-1176, C935F;R936F;Q939A)
# How it was run: (§1)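 Sequencing with Illumina followed PCR amplification of the repeat regions from transformants grown four days on SC-Leu (input) or SC-Leu-His + 0.5 mM 3-AT (selection). The transformants were strain YBZ-1 with a LexA–MS2 coat fusion and a HIS3 reporter, carrying Pumilio-1 PUF domain libraries and matching RNA elements. The interaction score is the log change in variant frequency from input to selection, computed in log2 with a pseudocount of 1 for absent variants.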
# PUM1 PUF domain R3-LRM = PUM1 PUF domain R3-LRM (Homo sapiens, UniProt Q14671 828-1176, C935L;Q939M)
# PUM1 PUF domain R3-LRM, sequence (Q14671 828-1176 C935L/Q939M): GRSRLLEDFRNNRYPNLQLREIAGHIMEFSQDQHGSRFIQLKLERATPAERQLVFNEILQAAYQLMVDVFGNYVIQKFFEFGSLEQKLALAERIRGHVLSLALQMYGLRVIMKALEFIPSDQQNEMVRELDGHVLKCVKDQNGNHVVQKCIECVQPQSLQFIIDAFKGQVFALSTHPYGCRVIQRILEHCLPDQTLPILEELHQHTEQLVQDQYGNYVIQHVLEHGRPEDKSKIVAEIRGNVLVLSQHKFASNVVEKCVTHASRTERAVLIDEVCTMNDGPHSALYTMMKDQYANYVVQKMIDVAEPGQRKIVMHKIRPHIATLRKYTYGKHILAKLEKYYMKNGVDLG
# How it was run: as §1
# PUM1 PUF domain R1-RAQ = PUM1 PUF domain R1-RAQ (Homo sapiens, UniProt Q14671 828-1176, S863R;R864A)
# PUM1 PUF domain R1-RAQ, sequence (Q14671 828-1176 S863R/R864A): as the sequence (Q14671 828-1176 C935L/Q939M) above, with S36R, R37A, L108C, M112Q counted along it
# How it was run: as §1
# PUM1 PUF domain R1-KVE = PUM1 PUF domain R1-KVE (Homo sapiens, UniProt Q14671 828-1176, S863K;R864V;Q867E)
# PUM1 PUF domain R1-KVE, sequence (Q14671 828-1176 S863K/R864V/Q867E): as the sequence (Q14671 828-1176 C935L/Q939M) above, with S36K, R37V, Q40E, L108C, M112Q counted along it
# How it was run: as §1
# PUM1 PUF domain R1-VWK = PUM1 PUF domain R1-VWK (Homo sapiens, UniProt Q14671 828-1176, S863V;R864W;Q867K)
# PUM1 PUF domain R1-VWK, sequence (Q14671 828-1176 S863V/R864W/Q867K): as the sequence (Q14671 828-1176 C935L/Q939M) above, with S36V, R37W, Q40K, L108C, M112Q counted along it
# How it was run: as §1
# PUM1 PUF domain R1-NIS = PUM1 PUF domain R1-NIS (Homo sapiens, UniProt Q14671 828-1176, S863N;R864I;Q867S)
# PUM1 PUF domain R1-NIS, sequence (Q14671 828-1176 S863N/R864I/Q867S): as the sequence (Q14671 828-1176 C935L/Q939M) above, with S36N, R37I, Q40S, L108C, M112Q counted along it
# How it was run: as §1
# PUM1 PUF domain R8-RFN = PUM1 PUF domain R8-RFN (Homo sapiens, UniProt Q14671 828-1176, N1122R;Y1123F;Q1126N)
# PUM1 PUF domain R8-RFN, sequence (Q14671 828-1176 N1122R/Y1123F/Q1126N): as the sequence (Q14671 828-1176 C935L/Q939M) above, with L108C, M112Q, N295R, Y296F, Q299N counted along it
# How it was run: as §1
# PUM1 PUF domain R4-NFQ = PUM1 PUF domain R4-NFQ (Homo sapiens, UniProt Q14671 828-1176, H972F)
# PUM1 PUF domain R4-NFQ, sequence (Q14671 828-1176 H972F): as the sequence (Q14671 828-1176 C935L/Q939M) above, with L108C, M112Q, H145F counted along it
# How it was run: as §1
# PUM1 PUF domain R5-KGG = PUM1 PUF domain R5-KGG (Homo sapiens, UniProt Q14671 828-1176, C1007K;R1008G;Q1011G)
# PUM1 PUF domain R5-KGG, sequence (Q14671 828-1176 C1007K/R1008G/Q1011G): as the sequence (Q14671 828-1176 C935L/Q939M) above, with L108C, M112Q, C180K, R181G, Q184G counted along it
# How it was run: as §1
# PUM1 PUF domain R8-TWN = PUM1 PUF domain R8-TWN (Homo sapiens, UniProt Q14671 828-1176, N1122T;Y1123W;Q1126N)
# PUM1 PUF domain R8-TWN, sequence (Q14671 828-1176 N1122T/Y1123W/Q1126N): as the sequence (Q14671 828-1176 C935L/Q939M) above, with L108C, M112Q, N295T, Y296W, Q299N counted along it
# How it was run: as §1
# PUM1 PUF domain R3-FFA, sequence (Q14671 828-1176 C935F/R936F/Q939A): as the sequence (Q14671 828-1176 C935L/Q939M) above, with L108F, R109F, M112A counted along it
sequence,measurement,setting,value
GGCUAGAACUAGUGGAUCCCCCGGCGCCCGGCGGCUCGAGCCCGGGUAAGUGUAAGUAGUCUGCAUGCCGCCGGGCGCCAUGCCUGCAGGUCGACUCUAGAAAACAUG,binding signal,PUM1 PUF domain R3-FFA,8.18 log2 enrichment (interaction score)
same,binding signal,PUM1 PUF domain R3-LRM,3.32 log2 enrichment (interaction score)
GGCUAGAACUAGUGGAUCCCCCGGCGCCCGGCGGCUCGAGCCCGGGUAAGUGUAAAUUGUCUGCAUGCCGCCGGGCGCCAUGCCUGCAGGUCGACUCUAGAAAACAUG,binding signal,PUM1 PUF domain R1-RAQ,2.71 log2 enrichment (interaction score)
same,binding signal,PUM1 PUF domain R1-KVE,3.9 log2 enrichment (interaction score)
same,binding signal,PUM1 PUF domain R1-VWK,3.24 log2 enrichment (interaction score)
same,binding signal,PUM1 PUF domain R1-NIS,6.67 log2 enrichment (interaction score)
GGCUAGAACUAGUGGAUCCCCCGGCGCCCGGCGGCUCGAGCCCGGGUAAGUGUAAAUCGUCUGCAUGCCGCCGGGCGCCAUGCCUGCAGGUCGACUCUAGAAAACAUG,binding signal,PUM1 PUF domain R1-RAQ,2.93 log2 enrichment (interaction score)
same,binding signal,PUM1 PUF domain R1-KVE,3.75 log2 enrichment (interaction score)
GGCUAGAACUAGUGGAUCCCCCGGCGCCCGGCGGCUCGAGCCCGGGUAAGUGUAAAUGGUCUGCAUGCCGCCGGGCGCCAUGCCUGCAGGUCGACUCUAGAAAACAUG,binding signal,PUM1 PUF domain R1-RAQ,1.23 log2 enrichment (interaction score)
GGCUAGAACUAGUGGAUCCCCCGGCGCCCGGCGGCUCGAGCCCGGGUAAGUGUAAAUAGUCUGCAUGCCGCCGGGCGCCAUGCCUGCAGGUCGACUCUAGAAAACAUG,binding signal,PUM1 PUF domain R8-RFN,2.38 log2 enrichment (interaction score)
GGCUAGAACUAGUGGAUCCCCCGGCGCCCGGCGGCUCGAGCCCGGGUAAGUGUAAUUAGUCUGCAUGCCGCCGGGCGCCAUGCCUGCAGGUCGACUCUAGAAAACAUG,binding signal,PUM1 PUF domain R3-FFA,4.46 log2 enrichment (interaction score)
GGCUAGAACUAGUGGAUCCCCCGGCGCCCGGCGGCUCGAGCCCGGGUAAGUGUAUAUAGUCUGCAUGCCGCCGGGCGCCAUGCCUGCAGGUCGACUCUAGAAAACAUG,binding signal,PUM1 PUF domain R4-NFQ,2.34 log2 enrichment (interaction score)
GGCUAGAACUAGUGGAUCCCCCGGCGCCCGGCGGCUCGAGCCCGGGUAAGUGUUAAUAGUCUGCAUGCCGCCGGGCGCCAUGCCUGCAGGUCGACUCUAGAAAACAUG,binding signal,PUM1 PUF domain R5-KGG,2.27 log2 enrichment (interaction score)
GGCUAGAACUAGUGGAUCCCCCGGCGCCCGGCGGCUCGAGCCCGGGUAAGUGUCAAUAGUCUGCAUGCCGCCGGGCGCCAUGCCUGCAGGUCGACUCUAGAAAACAUG,binding signal,PUM1 PUF domain R5-KGG,2.89 log2 enrichment (interaction score)
GGCUAGAACUAGUGGAUCCCCCGGCGCCCGGCGGCUCGAGCCCGGGUAAGCGUAAAUAGUCUGCAUGCCGCCGGGCGCCAUGCCUGCAGGUCGACUCUAGAAAACAUG,binding signal,PUM1 PUF domain R8-TWN,2.51 log2 enrichment (interaction score)
same,binding signal,PUM1 PUF domain R8-RFN,2.57 log2 enrichment (interaction score)
